Assay outcomes (PubChem BioAssay)
A selection: hits, their analogues and other compounds. The true share with any hit is near 5.4%.
Vaccinia Venus: qHTS for Stage-Specific Inhibitors of Vaccinia Orthopoxvirus: Venus Reporter Primary qHTS | Vaccinia virus Venus reporter expression, fluorescence | Potency, µM (top dose mostly 36.5 µM), for inactives: at the highest dose activity change, negative = inhibition, actives largely listed as inhibitors | 0.46% of 330,000 active | AID 720580, 2013; calls by dose curve; tested in A549 cells; also: nearly all actives have a fitted effect of over 30% in size
VACV mCherry inh: qHTS for Stage-Specific Inhibitors of Vaccinia Orthopoxvirus: mCherry Reporter Primary qHTS; Vaccinia virus mCherry reporter infection, fluorescence; Potency, µM (titrated, usually from 36.5 µM), without a hit: at the highest dose activity change, negative = inhibition, usual class: inhibitors; 0.63% of 310,000 active; calls by dose curve; tested in A549 cells; also: nearly all actives have a fitted effect of over 35% in size
Lassa entry inh: qHTS for Inhibitors of binding or entry into cells for Lassa Virus. Potency, µM (doses to about 37.9 µM), without a hit: at the top dose activity change, negative = inhibition, most hits filed as inhibitors. Lassa virus pseudotype entry inhibition, cell reporter. AID 540256, 2011. 1.2% of 300,000 active; calls by dose curve; tested in HEK293 cells; also: nearly all actives have a fitted effect of over 50% in size
Marburg entry inh: qHTS for inhibitors of binding or entry into cells for Marburg Virus; Marburg virus pseudotyped entry inhibition, cell reporter; Potency, µM (titrated, usually from 37.8 µM), without a hit: at the highest dose activity change, negative = inhibition, usual class: inhibitors; 1.8% of 300,000 active; calls by dose curve; tested in HEK293 cells
Sm TGR inh: qHTS Assay for the Inhibitors of Schistosoma Mansoni Peroxiredoxins. 3% of 360,000 active. purified TGR, DTNB reduction, TNB absorbance 405 nm. AID 485364, 2010. Potency, µM (doses to about 114 µM), for the others: top-dose activity change, negative = inhibition, hits mostly inhibitors. Schistosoma mansoni thioredoxin glutathione reductase (TGR), Q962Y6; active = well fitted inhibition curve with a large enough effect; inconclusive = small, poorly fitted or top-dose-only effect; inactive = no such curve, though single readings can be large or run the other way; also: nearly all actives have a fitted effect of over 60% in size
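Kinetic colorimetric format: TGR-catalysed, NADPH-driven DTNB reduction monitored via TNB absorbance. Enzyme dispensed at 20 nM; compound exposure 15 min at room temperature before reaction start.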
FMDV antiviral: High Throughput Screening for Foot and Mouth Disease Virus Antivirals; FMDV antiviral cell-based qHTS; Potency, µM (doses to about 57.9 µM), for inactives: top-dose activity change, negative = inhibition, hits mostly inhibitors; 1.2% of 410,000 active; AID 1159524, 2015; calls by dose curve; tested in HEK293T cells; also: read-out not given here; nearly all actives have a fitted effect of over 45% in size
Numbers without * were called inactive; i = inactive; ? = inconclusive; · = not tested or not shown; ! = not active in a repeat; [ ] = remark or other dose. % is scaled to controls: 0 for no effect and ±100 for the full control effect; potency is read from the fitted curve at half-maximal effect.

SMILES	Vaccinia Venus	VACV mCherry inh	Lassa entry inh	Marburg entry inh	Sm TGR inh	FMDV antiviral
N#CC(C#N)=C1C=CC=CN1/C(=C\c1ccccc1Cl)C(=O)c1ccccc1	-9%	-3%	?	?	0.28µM*	?
C#C[C@]1(O)CC[C@H]2[C@H]3CCC4=Cc5oncc5C[C@]4(C)[C@@H]3CC[C@]21C	·	·	·	21µM*	·	-30%
Cc1c(/C(O)=C2\C(=O)C(=O)N(CCN(C)C)C2c2ccccc2)cnn1-c1ccccc1 (configuration not stated)	-4%	i	12%[46.1 µM]	6%[46.1 µM]	13µM*	-6%
Cc1cc(C(=O)N/N=C/c2ccc(Br)o2)n[nH]1	·	·	·	·	-33%	20%
COc1ccc(Cl)cc1C1CC(=O)Nc2cc3c(cc21)OCCO3 (configuration not stated)	-27%[7.34 µM]	-13%[7.34 µM]	-35%[46.1 µM]	?	-12%	-1%
Cc1cc(C)cc(Nc2cc(C(=O)NC3CCC(C)CC3)c3ccccc3n2)c1 (configuration not stated)	-11%	-13%	0%[46.1 µM]	?	-2%	37%
O=C(c1ccccc1C(=O)N1CCN(c2ccccc2)CC1)N1CCN(c2ccccc2)CC1	·	·	?	-2%	8%	-23%
O=c1c(N2CCN(c3cccc(Cl)c3)CC2)csc2ccccc12	?	?	1%[46.1 µM]	·	1%	-20%
O=C(Nc1ccc(Br)cc1F)c1ccc2nc(CCc3ccccc3)oc2c1	?	-22%	-8%[46.1 µM]	·	-8%	11%
CCOC(=O)c1[nH]c(C)c(CCC(=O)OC)c1C	·	·	16%	24%	-3%	-15%
Nc1ccc(C(=O)O)c(O)c1	0%	-14%	1%	-2%	3.5µM*!	0%
O=C(Nc1ccccc1C(F)(F)F)C(O)(c1ccccc1)C1CCCCC1 (configuration not stated)	-13%	-7%	·	·	4µM*	-24%
CCc1nnc(N/N=C/c2ccc(O)c(OC)c2)n1N	·	·	·	·	-20%	-17%
Cc1ccc(CC(=O)Nc2ccc3c(c2)N(C)C(=O)c2ccccc2S3)cc1	-12%	-7%	?	·	1%	-17%
O=C(Nc1ccc(N2CCOCC2)cc1)Nc1ccc2nc(-c3ccco3)c(-c3ccco3)nc2c1	·	·	-28%	?	4.5µM*	0%
COc1ccccc1N1CCN(C(=O)c2cc3c(=O)n(C)c4ccccc4c3s2)CC1	-10%	-27%	10%[46.1 µM]	-27%[46.1 µM]	-7%	-7%
COc1cc(/C=N/NC(=O)c2nc(-c3ccccc3)n(-c3ccccc3)n2)ccc1O	-7%	-1%	-10%	36%	-3%	-17%
Cc1oc(-c2cccc(Cl)c2)nc1CN1CCC(C(=O)N2CCN(c3ccccc3F)CC2)CC1	16µM*	?	·	·	-4%	?
Oc1cccc(/C=N/NC(=S)Nc2cccnc2)c1O	?	?	21µM*	?	-10%	59%
CCOCCc1nn2c(=O)cc(COC(=O)C(CC)c3ccccc3)nc2s1 (configuration not stated)	-17%	-5%	2%[46.1 µM]	·	-5%	-25%
COc1ccc2[nH]c3c(Cl)ncnc3c2c1	-11%	0%	-23%	?	-14%	-20%
FC(F)(F)c1ccccc1-c1nc(NCCN2CCOCC2)c2ccccc2n1	·	·	·	·	·	2%
COc1cc(OC)c(C2CC(=O)N3CN(c4ccccc4)CSC3=C2C#N)cc1OC (configuration not stated)	·	·	5%	-7%	10µM*	3%
CCCCNc1ncnc2c1cnn2-c1ccccc1	?	·	?	10µM*	11%	1%
CCOc1ccc(/C(O)=C2/C(=O)C(=O)N(CCN(CC)CC)C2c2cccs2)cc1 (configuration not stated)	·	·	·	·	22µM*	17%
SMILES	Vaccinia Venus	VACV mCherry inh	Lassa entry inh	Marburg entry inh	Sm TGR inh	FMDV antiviral
Fc1cc2ncn(Cc3ccccc3)c2cc1F	-4%	·	6%	21%	56µM*	0%
CCCN1CCN(CCCNC(=S)Nc2ccc3nc(N4CCN(CC)CC4)cc(C)c3c2)CC1	·	·	·	·	-19%	3%
COc1ccc(NC(=S)N(CCc2c(C)[nH]c3ccccc23)Cc2ccco2)cc1	-14%	-3%	?	13µM*	-11%	-9%
COc1cc(/C=N/n2c(-c3ccc4c(c3)NC(=O)CO4)csc2=Nc2cccc(C)c2)ccc1O	?	-7%	23µM*	?	-12%	?
CCN(CC)CCN(C(=O)c1cc2c(ccc3ccccc32)oc1=O)c1nc2cc3c(cc2s1)OCCO3	?	10µM*	11%[46.1 µM]	?	-7%	-2%
CC(C)c1onc(C(=O)N(C)Cc2ccccc2)c1[N+](=O)[O-]	-4%	-9%	-6%	-3%	7%	20%
CCC(=O)N(CCC(c1ccco1)c1ccccc1OC)Cc1cccs1 (configuration not stated)	·	·	-20%	?	18µM*	?
O=c1/c(=C\c2ccc3c(c2)OCO3)sc2n1CCCN=2	·	·	1%	?	0%	-1%
COc1ccc(CN2CCOc3ccc(CN4CCC(Oc5cccnc5)CC4)cc3C2)cc1C	-10%	-26%	·	·	·	-29%
COC(=O)c1cc(CNC(=O)c2cccc(C)c2)cc(NC(=O)c2ccncc2)c1	2%	-8%	·	·	·	-6%
CCOc1cc(CNc2ccc(N3CCOCC3)cc2)cc(Br)c1OCC	-12%	-16%	-30%	-13%	-11%	?
Cc1ccc2oc3c(c(=O)c2c1)C(c1cccc(O)c1)N(CCCN1CCOCC1)C3=O (configuration not stated)	-11%	-14%	16%[46.1 µM]	28%[46.1 µM]	1%	-15%
Oc1ccc(CN2CCN(Cc3ccccc3)CC2)c2cccnc12	·	·	?	-13%	10%	-7%
Nc1ccc(C(=O)Oc2ccc([N+](=O)[O-])cc2)cc1	-26%	-6%	·	·	0%	67%
